In the library only some 3.1% were active in any assay of this set; here they are far more common.
SARS 3CLpro inh: SARS-CoV 3CLpro protease inhibition | P0C6X7 | inhibition, % at 6 µM | 290,000 tested, 0.14% active | recombinant SARS-CoV 3CLpro, quenched FRET peptide cleavage | AID 1706; in the data active means inhibition above about 12%
FadD28 FP inh: blocks FadD28 binding to the bisubstrate probe | AID 588549 | fluorescence polarization | inhibition, % at 12.5 µM | 360,000 tested, 0.22% active; in the data active means inhibition above about 8.5%, passing the limit was not always enough; inconclusive means no clear call, values can overlap the other calls
GDH-TPI inh: counter-screen for M. tuberculosis FBA inhibitors: GDH-TPI coupled enzymes. GDH-TPI coupled enzyme counterscreen, NADH absorbance. inhibition, % at 4.8 µM. 360,000 tested, 1.2% active. AID 588335; in the data active means inhibition above about 30%;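 further: 0% = DMSO wells and 100% = wells lacking the enzyme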
FBA Mtb inh: Mtb fructose-bisphosphate aldolase inhibition. purified M. tuberculosis FBA, fluorescence read-out. inhibition, % at 1 µM. 360,000 tested, 2.3% active; in the data active means inhibition above about 27%;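 further: 0% = vehicle and 100% = reference inhibitor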
Target sequence (P9WQA3 whole entry, looked up): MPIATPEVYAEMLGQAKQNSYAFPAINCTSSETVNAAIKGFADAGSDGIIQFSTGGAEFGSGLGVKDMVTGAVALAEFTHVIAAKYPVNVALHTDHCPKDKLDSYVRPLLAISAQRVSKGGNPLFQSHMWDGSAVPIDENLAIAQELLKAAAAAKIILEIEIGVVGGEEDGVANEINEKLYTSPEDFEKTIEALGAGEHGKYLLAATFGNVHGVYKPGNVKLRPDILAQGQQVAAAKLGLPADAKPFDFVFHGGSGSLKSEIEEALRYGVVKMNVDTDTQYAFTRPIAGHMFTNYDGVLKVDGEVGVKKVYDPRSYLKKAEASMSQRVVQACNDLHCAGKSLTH
Mtb BioA inh: inhibitors of Mycobacterium tuberculosis BioA enzyme | purified M. tuberculosis BioA enzyme, plate reader | inhibition, % at 9.99 µM | 360,000 tested, 0.096% active; in the data active means inhibition above about 40%; inconclusive means no clear call, values can overlap the other calls
An asterisk follows results filed as active; ? = inconclusive; nt = no result shown; + = active, no number.

SMILES	SARS 3CLpro inh	FadD28 FP inh	GDH-TPI inh	FBA Mtb inh	Mtb BioA inh
CN(C)CCCN(C(=O)/C=C/c1cccs1)c1nc2ccc(F)cc2s1	3	-4	48*	-2	-2
CC(C)C(C(=O)O)N1C(=O)/C(=C/C=C/c2ccco2)SC1=S (configuration not stated)	-3	47*	12	-3	nt
O=c1sc(/C=N/Nc2ccccc2)c(Cl)n1Cc1ccccc1	3	-2	86*	-1	nt
CCCC(=O)Nc1cccc(-c2nc3ccccc3o2)c1	4	-1	2	11	-2
COc1cccc(NC(=O)Cn2c(=O)oc3cc(S(=O)(=O)N4CCCC4)ccc32)c1	-3	24*	-5	3	4
Cn1c2ccccc2c(=O)c2ccc(F)cc21	-6	-2	2	191*	-1
C[C@H](CO)N1C[C@H](C)[C@@H](CN(C)C(=O)Nc2ccc(C(F)(F)F)cc2)OCCCC[C@H](C)Oc2ccc(NC(=O)Nc3cccc4ccccc34)cc2C1=O	nt	nt	nt	nt	2
CN(C)c1ccc(/C=C(/NC(=O)c2ccccc2)C(=O)NCCCn2ccnc2)cc1	8	1	33*	-4	0
Cc1cc2nc(-c3ccc(SCC(=O)Nc4ccc(S(=O)(=O)N5CCCC5)cc4)nc3)[nH]c2cc1C	0	-1	38*	21	-2
CCCCn1c2nc3ccccc3nc2c2c(=O)n(C(C)CC)cnc21 (configuration not stated)	3	0	14	13	-1
COc1ccc(C2=CC(=O)C[C@H](c3ccc(OC)c(OC)c3)C2)cc1	nt	-2	30	-3	21
COCc1cc(C)nc(OCC(=O)N/N=C/c2ccc(O)cc2O)c1C#N	5	1	35*	2	nt
CCCCn1c(=O)c2ccccc2c2ccccc2c1=O	-5	1	-1	-1	-2
Cc1cc(C(=O)N/N=C/C=C/c2ccc([N+](=O)[O-])cc2)n[nH]1	1	-1	41*	1	nt
C=CCn1c(O)c(N=NC(=O)CNC(=O)/C=C/c2ccc(OC)cc2)c2ccccc21	0	-3	38*	0	-1
CCNC(=O)[C@H]1[C@H](CO)[C@H]2Cn3c(ccc(-c4cccnc4)c3=O)[C@H]2N1Cc1ccc2c(c1)OCO2	nt	nt	nt	nt	18
CNC(=O)C[C@H]1CC[C@@H]2[C@H](COC[C@H](O)CN2C(=O)Nc2cccc(OC)c2)O1	nt	nt	nt	nt	6
O=C(CCCN1C(=O)/C(=C\c2ccco2)SC1=S)Nc1ccc(O)cc1C(=O)O	-3	40*	10	6	0
CSC(=NS(=O)(=O)c1ccc(N)cc1)NS(=O)(=O)c1cccs1	nt	17*	5	1	nt
CCN(CC)CCN(C(=O)c1cc2c(ccc3ccccc32)oc1=O)c1nc2cc3c(cc2s1)OCCO3	-1	-2	11	+	-1
Cc1ccc(S(=O)(=O)Nc2ccc3c(c2)C(=O)N([C@@H](C)CO)C[C@@H](C)[C@H](CN(C)CC2CCCCC2)O3)cc1	nt	nt	nt	nt	2
O=C(NC[C@H]1[C@@H](c2ccccc2)[C@H](CO)N1C(=O)C1CCC1)NC1CCCC1	nt	nt	nt	nt	-1
CN(C)c1ccc(-c2nnc(-c3ccccc3F)o2)cc1	0	-2	33*	22	-2
N=c1c(C(=O)NCc2ccco2)cc2c(=O)n3ccccc3nc2n1C1CCCC1	-6	-1	13	+	-1
CCCn1c(O)c(N=NC(=O)CNC(=O)/C=C/c2ccc(OC)cc2)c2ccccc21	4	1	16	0	1
SMILES	SARS 3CLpro inh	FadD28 FP inh	GDH-TPI inh	FBA Mtb inh	Mtb BioA inh
COc1ccccc1NC(=O)N1C[C@@H](O)COC[C@@H]2O[C@@H](CC(=O)NCc3ccccc3)CC[C@H]21	nt	nt	nt	nt	0
COc1ccc(C(=O)N/N=C/c2ccc(SC)cc2)cc1	-3	0	46*	-1	nt
O=C(C[C@@H]1C[C@H]2c3cc(NC(=O)C4CCC4)ccc3O[C@H]2[C@@H](CO)O1)NCc1ccc(Cl)cc1	nt	nt	nt	nt	-1
CCOc1ccc(NC(=O)CCC(=O)c2ccc(OC)cc2)cc1	1	-1	16	-3	0
COCCn1c(-c2ccccc2)nc2ccccc21	-8	-5	6	5	0
COc1cc(-c2ccc3c(=O)c4ccccc4n(C)c3c2)cc(OC)c1OC	-8	-6	2	20	8
CC(=O)Nc1ccc2nc(NC(=O)c3cccs3)sc2c1	-4	-4	53*	-2	1
CC(C)NC(=O)N1C[C@H]2[C@@H](c3ccccc31)[C@@H](CO)N2C(=O)c1ccncc1	nt	nt	nt	nt	5
Cc1ccc(C2=NC(=O)/C(=C/c3cc(O)c(O)c(Br)c3)S2)cc1	6	8.2*	9	-1	1
CO[C@@H]1CN(C)C(=O)c2ccc(NC(=O)Nc3cccc(F)c3)cc2OC[C@@H](C)N(C(=O)Nc2c(C)noc2C)C[C@H]1C	nt	nt	nt	nt	2
CN(C)/C=C/c1onc(-c2c(F)cccc2Cl)c1C#N	4	-3	31*	-2	-1
CC(C(=O)Nc1ccc(C(=O)O)c(O)c1)N1C(=O)/C(=C\c2ccco2)SC1=S (configuration not stated)	-2	25*	19	1	1
Cn1nc(C(C)(C)C)cc1C(=O)Nc1nc2c(s1)C(=O)CC(C)(C)C2	-4	0	40*	7	-1
C=CCn1c(=O)c2c(nc(-c3ccc(S(=O)(=O)O)cc3)n2C)n(C)c1=O	nt	-3	3	+	0
Cc1ccnc(NC(=O)/C=C/c2cccs2)c1	3	0	31*	6	-2
Cc1cc(NC(=O)c2sc3ccccc3c2O)no1	2	0	9	+	2
CN(C)c1ccc(CNC(=O)C2(C)Cc3c(-c4ccc5c(c4)OCO5)ccnc3O2)cc1 (configuration not stated)	nt	0	10	6	-2
COc1ccc(-c2cnc3c(c2)C(=O)N([C@@H](C)CO)C[C@@H](C)[C@@H](CN(C)C(=O)Cc2ccccn2)O3)cc1	nt	nt	nt	nt	1
Cc1c(-c2c(C#N)c(N)nc3c2CCCCCC3)cnn1C	6	-1	15	+	0
COc1ccc(-c2c(-c3cc(OC)cc(OC)c3)n(C)c3ccc(-c4cccc5[nH]ccc45)cc23)cc1	nt	-2	28	121*	-3
NC(=O)C1CCN(C(=O)COc2ccc3ccccc3c2)CC1	-1	-4	5	0	nt
COc1ccc(C(=O)/C=C/NCc2ccc(C)cc2)cc1	-5	-1	44*	0	-2
COc1cccc(S(=O)(=O)N(C)C[C@H]2OCc3ccccc3-c3ccccc3C(=O)N([C@@H](C)CO)C[C@H]2C)c1	nt	nt	nt	nt	4
Cc1ccccc1Oc1nc2c(C)cccn2c(=O)c1/C=C(\C#N)C(=O)NC1CCS(=O)(=O)C1 (configuration not stated)	9	-2	10	34*	1
COc1ccc(-n2nc3c(N4CCC(C(=O)N5CCC(C)CC5)CC4)nnc(C)c3c2C)cc1	5	-4	10	8	21
CC(=O)c1ccc(-c2ccc(C(=O)N3CCC(C(N)=O)CC3)o2)cc1	nt	0	30	118*	4

Screening data deposited in PubChem BioAssay by several laboratories.
